Screening results from PubChem BioAssay.
In the library only some 3.5% were active in any assay of this set; here they are far more common.
GPR151 activ = activates the human receptor GPR151 | Q8TDV0 | PathHunter beta-arrestin GPR151 cells, luminescence | 650,000 compounds, 1% hits | AID 1508602 | activation, % at 11.2 µM; in the data active = activation above about 4.9%;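 also: 0% = median of compound wells and 100% = cells with positive control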
Target sequence (Q8TDV0 whole entry, looked up): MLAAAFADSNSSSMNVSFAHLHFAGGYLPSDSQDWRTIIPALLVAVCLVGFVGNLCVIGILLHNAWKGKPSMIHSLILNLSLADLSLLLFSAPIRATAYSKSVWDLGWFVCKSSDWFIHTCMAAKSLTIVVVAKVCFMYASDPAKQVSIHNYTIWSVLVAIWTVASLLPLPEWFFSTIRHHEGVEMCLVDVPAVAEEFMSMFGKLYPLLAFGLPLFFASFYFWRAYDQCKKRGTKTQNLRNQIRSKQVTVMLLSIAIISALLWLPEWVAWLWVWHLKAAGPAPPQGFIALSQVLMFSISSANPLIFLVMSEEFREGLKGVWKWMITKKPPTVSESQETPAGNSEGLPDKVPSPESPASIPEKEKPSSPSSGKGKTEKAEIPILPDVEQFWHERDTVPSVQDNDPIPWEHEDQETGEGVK
MITF inh = blocks human microphthalmia-associated transcription factor | O75030 | AlphaScreen MITF homodimerization, bead proximity signal | inhibition, % at 2.6 µM | 650,000 compounds, 0.91% hits; in the data active = inhibition above about 50%;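 also: 0% = vehicle wells with protein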
TEAD-YAP block = TEAD-YAP interaction inhibition | HEK-TIYL cells, TEAD-Gal4/YAP UAS-luciferase luminescence | 640,000 compounds, 1.4% hits | inhibition, % at 9.12 µM; in the data active = inhibition above about 32%;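 also: 0% = median of test compound wells and 100% = reference inhibitor wells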
FBW7 activator = activators of human E3 ligase FBW7. Q969H0. AlphaScreen FBW7–phospho-cyclin E peptide binding, activator screen. normalized activity (activation), % at 26.1 µM. 650,000 compounds, 0.13% hits; in the data active = normalized activity above about 1.9%;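 also: purified mutant Fbw7 with reduced substrate affinity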
GPR151 confirm = confirmation of human GPR151 activators; shares compounds with GPR151 activ; GPR151 PathHunter beta-arrestin cells, luminescence, 90 min; % of EA-reagent control over plate median; activation, % at 11.2 µM; 6,700 tested, under 10 active; AID 1508609;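 active = mean percent activation across replicates above the confirmation screen cutoff of 4.91%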
GPR119 counter = counter-screen for GPR151 activators: effect on human GPR119 | AID 1508611 | activation, % at 11.2 µM | 6,700 compounds, 0.3% hits | shares compounds with GPR151 activ | GPR119 PathHunter beta-arrestin cells, luminescence, 90 min; 0 = compound-well median, 100 = enzyme-acceptor control;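 active = mean percent activation in the counterscreen above 29.09%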;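 also: counterscreen on off-target GPR119 to flag nonselective hits from the GPR151 activator screen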
An asterisk follows results filed as active; / = not tested or not shown; ! = a repeat was not active.

SMILES | GPR151 activ | MITF inh | TEAD-YAP block | FBW7 activator | GPR151 confirm | GPR119 counter
Cc1ccc(NC(=O)c2ccc(C(=O)Nc3ccc(C)c(Cl)c3)cc2)cc1Cl | 0.5 | 4.1 | 7.5 | -0.1 | / | /
O=C(NOC(=O)c1ccccc1Br)c1ccc(Cl)cc1 | 8.0* | -9.6 | 7.9 | -0.1 | -0.3 | 6.1
C[C@@H]1CC[C@H]2C(=O)O[C@@H](COc3ccc(C(C)(C)C)cc3)CN2[C@H]1c1ccc(Br)cc1 | 5.3* | 12.0 | / | -0.1 | 0.5 | -10.6
CC(C)(C)NCCCOc1ccc(C(C)(C)C)cc1 | -0.4 | -1.8 | 1.7 | 0.0 | / | /
O=C1CCC(C(=O)Nc2cc(F)cc(F)c2)=NN1 | 6.4* | -3.1 | 8.6 | 0.0 | 1.0 | 6.0
CC(C)=NNC(=O)c1ccc(Cl)cc1 | 11.6* | 7.2 | -34.5 | 0.1 | 0.2 | 1.8
O=c1cc(Nc2ccc3c(c2)OCO3)[nH]c(=O)n1-c1ccc(Br)cc1 | 22.2* | 9.2 | 3.7 | 0.0 | -0.2 | 4.0
Cn1c(Nc2nc3ncnc(NCCOc4ccccc4)c3[nH]2)nc2ccccc21 | 4.9* | 20.0 | 6.1 | -0.4 | -0.6 | -10.2
N#Cc1cc(-c2ccnc(Nc3ccc(-n4cnc(N5CCCC(O)C5)n4)cc3)n2)cc(N2CCOCC2)c1 (stereo not given) | 0.2 | -5.5 | 26.8 | 0.0 | / | /
Cc1cccc(NC(=O)C(c2ccc(Cl)cc2Cl)N2CCC2=O)c1 (stereo not given) | 7.8* | -4.2 | 8.7 | 0.2 | 0.8 | 0.5
CCOc1cc(C#N)ccc1OCC(=O)NC(C)c1ccccc1 (stereo not given) | 13.4* | 5.7 | 1.7 | 0.0 | 0.1 | 5.3
CC1(C)CC(=O)C2=C(C1)OC(N)=C(C#N)C2c1ccc(C(C)(C)C)s1 (stereo not given) | -1.0 | 3.5 | -6.2 | -0.1 | / | /
COc1ccc2nc(SCC(=O)Nc3ccc(NC(C)=O)cc3)n(S(=O)(=O)c3ccc(C)cc3)c2c1 | 0.3 | 4.3 | -3.0 | 0.3 | / | /
COc1ccc(C(=O)N/N=C(\C)CC(=O)NCc2ccco2)cc1 | -0.8 | 24.2 | -51.8 | 1.4 | / | /
COc1ccc(NS(=O)(=O)c2ccc(OC)c(Cl)c2Cl)cc1OC | 11.4* | -6.8 | 23.7 | -0.2 | 1.6 | 8.0
CCOc1ccc(NC(=O)CSC2=C(C#N)C(c3ccco3)C(C(=O)Nc3ccccc3)=C(C)N2)cc1 (stereo not given) | 5.0* | 2.8 | 20.8 | 0.1 | -0.7 | -7.2
CC1=C(C(=O)Nc2ccc(F)cc2)C(c2ccccc2Br)NC(=O)N1 (stereo not given) | 5.1* | 1.3 | 0.7 | -0.2 | 0.4 | -3.2
O=C(c1ccccc1)N1CCN(CC#CC2(O)CCCCC2)CC1 | 10.2* | 20.5 | -2.0 | 0.8 | 1.3 | 3.6
O=C(NCCc1ccccc1)c1cccc(OC2CCN(Cc3ncc[nH]3)CC2)c1 | 2.3 | 7.6 | -8.3 | -0.1 | / | /
COc1ccc(O)c(C2=Nc3ccccc3N=C(c3cccc(Br)c3)C2)c1 | 5.5* | 7.4 | -66.7 | 0.1 | -0.1 | 5.8
CC1CN(c2ccc(Br)cc2)c2nc3c(c(=O)n(CC(N)=O)c(=O)n3C)n2C1 (stereo not given) | 10.3* | 0.2 | -7.1 | 0.0 | -1.7 | -19.3
COc1ccccc1NC(=O)C1=C(C)NC(SCC(=O)Nc2ccccc2)=C(C#N)C1c1ccco1 (stereo not given) | 1.4 | 10.8 | 3.4 | 0.1 | / | /
COc1ccc(Cl)cc1NC(=O)N(C)C12CC3CC(CC(C3)C1)C2 | -1.3 | -4.5 | -0.9 | -0.2 | / | /
CCCC(=O)Nc1ccc(NC(=O)c2ccc(I)cc2)cc1 | 10.0* | -3.2 | 1.4 | 0.2 | 1.3 | -4.0
CC(=O)c1cc2c(cc1NC(=O)c1cccc(Br)c1)OCCO2 | 5.6* | 17.7 | 12.5 | 0.1 | -0.1 | -1.9
SMILES | GPR151 activ | MITF inh | TEAD-YAP block | FBW7 activator | GPR151 confirm | GPR119 counter
CCOC(=O)C(C)Oc1ccc2c(=O)c(Oc3ccccc3Cl)coc2c1 (stereo not given) | 0.9 | 10.8 | 4.8 | 0.3 | / | /
O=C1CCCC2=C1C(c1ccccc1F)n1c(nc3ccccc31)N2 (stereo not given) | 9.6* | 15.8 | -0.4 | 0.1 | 1.7 | -4.7
CC(C)CC(NC(N)=O)C(=O)Nc1ccc(F)c(Cl)c1 (stereo not given) | -1.8 | 9.5 | 8.1 | 0.0 | / | /
CC1(CC(=O)N/N=C/c2cccc(Br)c2)OCCO1 | -1.0 | 1.6 | -9.7 | -0.3 | / | /
Oc1ccc(O)cc1 | 5.1*! | -3.8 | -27.3 | -0.2 | 0.3 | -7.3
O=C(Nc1ccc(N2CCOCC2)cc1)c1ccnc(N2CCOCC2)c1 | 5.5* | 10.0 | -7.9 | -0.2 | -0.6 | 5.9
CCOC(=O)c1oc2ccccc2c1NC(=O)C1CCCCC1 | -0.4 | 9.9 | -3.7 | 1.1 | / | /
COc1ccc(NC(=O)N2CCC(CN3CCOCC3)CC2)cc1OC | 6.9* | 5.3 | 5.5 | 0.4 | 0.8 | 6.5
O=C(CCC(=O)Nc1ccc(Br)cc1)N/N=C/c1ccc(F)cc1 | 6.4* | 11.1 | 9.9 | 0.0 | 0.2 | -3.4
O=C1NCC(O)=C1C=Nc1ccccc1 | 5.2* | -2.1 | 3.0 | -0.3 | -1.9 | -14.9
Clc1ccc2nc(CN3CCc4c([nH]c5ccccc45)C3)nc(N3CCOCC3)c2c1 | 0.2 | 5.6 | 2.0 | -0.2 | / | /
CC(=O)Nc1ccc(/C=C(\C#N)c2nc3ccccc3[nH]2)cc1 | 0.4 | 2.6 | -30.6 | -0.1 | / | /
N#CC1=C(SCC(=O)Nc2ccccc2Cl)NC(=O)CC1c1ccc(F)cc1 (stereo not given) | -0.2 | 2.5 | 6.0 | -0.1 | / | /
S=C(Nc1ccc2c(c1)OCO2)N1CCN(c2ccccn2)CC1 | 1.3 | -5.1 | -18.0 | 0.0 | / | /
COc1cccc(-c2noc(/C=C/c3ccc(OC)c(OC)c3)n2)c1 | 0.8 | 14.5 | -22.6 | 0.1 | / | /
CC(=O)c1cccc(NC(=O)CSc2ncc(C(F)(F)F)cc2Cl)c1 | 2.4 | 0.2 | -5.9 | 0.1 | / | /
CCCCOc1ccc2c3c(c(=O)oc2c1)CCC3 | 3.1 | -3.0 | -6.5 | 0.0 | / | /
C[C@@H](Nc1nc(-c2cccc3cccnc23)cnc1N)c1ccccc1 | -0.5 | 5.7 | 16.0 | 0.1 | / | /
COC(=O)c1cccc(NC(=O)c2cccc(Br)c2)c1C | 14.9* | -8.0 | -51.4 | -0.1 | -0.9 | -16.6
C=CCOc1ccc(C(=O)N(Cc2nc(-c3ccc(OC)c(OC)c3)no2)C(C)C)cc1 | 11.7* | 11.9 | -0.2 | 0.1 | -0.5 | 6.4
CCCCCc1nnc(NC(=O)C2CCCO2)s1 (stereo not given) | -0.9 | -8.1 | -51.8 | -0.1 | / | /
Cc1c(Oc2ccccc2)c(=O)[nH]c2nnc(C(F)(F)F)n12 | 1.1 | 11.5 | 6.1 | 0.4 | / | /
Cc1ccc(NC(=O)c2ccc(CNc3c(N4CCOCC4)c(=O)c3=O)cc2)cc1F | 5.0* | 1.4 | -7.5 | -0.1 | 0.1 | -9.1
CN1C(=O)/C(=C/c2ccccc2OS(C)(=O)=O)SC1=S | 5.7* | 15.7 | 9.2 | -0.3 | -0.1 | -11.1
CCOC(=O)c1c(NC(=O)c2cc(-c3cccs3)on2)sc(C(C)=O)c1C | 0.1 | -9.4 | -0.9 | -0.2 | / | /
